PubChem BioAssay (NCATS)
“And” between values parts separate entries of the source, which are not always exact repeats. Identical values can stand only once. Results filed as inconclusive are left out. The source made the active and inactive calls. The call rests on the fitted dose curve; in most records, active means well fitted curve in the direction sought with a large enough effect; inconclusive means small, poorly fitted or top-dose-only effect, or another doubt; inactive means no such curve, though single readings can be large; an effect the other way counts as inactive or inconclusive.

Experiments:
[1] = Viability qHTS for spleen associated tyrosine kinase inhibitor (SYKi) naive MV4-11 cells (AID 1963823); conditions: MV4-11 AML viability, CellTiter-Glo luminescence, 72 h; series mostly up to 45 µM; further: nearly all actives have a fitted effect of over 40% in size
Summary of the method: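 Seeding of 500 SYKi-naive MV4-11 cells per well onto pre-dispensed compounds preceded a 72 hr incubation at 37 C. Luminescent CellTiter-Glo signal, read after 10 min at room temperature, reflected viable cells.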

[2] = Viability qHTS for spleen associated tyrosine kinase inhibitor (SYKi) drug resistant MV4-11 cells (AID 1963824); conditions: SYKi-resistant MV4-11 viability, CellTiter-Glo, 72 h; series mostly up to 45 µM; further: nearly all actives have a fitted effect of over 35% in size
Summary of the method: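 SYK-inhibitor-resistant MV4-11 AML cells were seeded at 500 per well onto compound and cultured 72 hours (37 °C, 5% CO2). CellTiter-Glo was then added, and after 10 min at room temperature, luminescence gave viability.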

[3] = Quantitative highthroughput screen to assess conditional lethalithy of NOMO1 cells grown in RPMI1640 with untreated serum (RPMI+s) (AID 1963876); conditions: NOMO1 AML cells in RPMI+serum, CellTiter-Glo viability, 48 h; series mostly up to 45.8 µM; further: nearly all actives have a fitted effect of over 35% in size;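 on Viability: 100% = DMSO wells and 0% = empty wells without cells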
Summary of the method: (§1)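 Each medium arm—HPLM with 10% dialyzed FBS, or RPMI1640 with 5 mM glucose and 10% untreated or dialyzed FBS—was screened against an 11-point, 3-fold compound titration for 48 h at 37 °C, with CellTiter-Glo luminescence as endpoint.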

[4] = Quantitative highthroughput screen to assess conditional lethalithy of NOMO1 cells grown in RPMI1640 with dialyzed fetal bovine serum (RPMI+ds) (AID 1963877); conditions: NOMO1 in RPMI+dialyzed FBS viability, ATP luminescence, 48 h; series mostly up to 45.8 µM; further: nearly all actives have a fitted effect of over 30% in size;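 on Viability: 100% = DMSO control wells and 0% = empty wells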
Summary of the method: as §1

[5] = Quantitative highthroughput screen to assess conditional lethalithy of P12 Ichikawa cells grown in Human Plasma-Like Medium with dialyzed fetal bovine serum (HPLM+ds) (AID 1963879); conditions: ATP luminescence, 48 h; Potency: viability; series mostly up to 45.8 µM; further: nearly all actives have a fitted effect of over 35% in size
Summary of the method: as §1

[6] = Quantitative highthroughput screen to assess conditional lethalithy of P12 Ichikawa cells grown in RPMI1640 with untreated serum (RPMI+s) (AID 1963881); conditions: ATP luminescence, 48 h; Potency: viability; series mostly up to 45.8 µM; further: nearly all actives have a fitted effect of over 35% in size;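 on Viability: 100% = DMSO wells and 0% = empty wells without cells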
Summary of the method: as §1

[7] = Quantitative highthroughput screen to assess conditional lethalithy of SEM cells grown in Human Plasma-Like Medium with dialyzed fetal bovine serum (HPLM+ds) (AID 1963882); conditions: SEM B-ALL cells in HPLM+ds, CellTiter-Glo viability, 48 h; series mostly up to 45.8 µM; further: nearly all actives have a fitted effect of over 35% in size
Summary of the method: as §1

[8] = Quantitative highthroughput screen to assess conditional lethalithy of SEM cells grown in RPMI1640 with unreated serum (RPMI+s) (AID 1963883); conditions: SEM B-ALL cells, CellTiter-Glo viability, 48 h; series mostly up to 45.8 µM; further: nearly all actives have a fitted effect of over 35% in size;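 on Viability: 100% = DMSO wells and 0% = empty wells without cells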
Summary of the method: as §1

[9] = Cellular viability qHTS for adrenocortical cancer (ACC) cell line SW-13 (AID 1963989); conditions: SW-13 ACC cells viability, CellTiter-Glo, 48 h; activity (max response): active compounds read low; further: nearly all actives have a fitted effect of over 65% in size;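 on activity (max response): cells grown in serum-free medium with ITS supplement; on the % scale 0 is the no-effect control and ±100 the full control effect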
Summary of the method: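 Viability was read as CellTiter-Glo luminescence after 48 h compound treatment (up to 46 uM final) of SW-13 cells grown serum-free; titration curves were fit with a four-parameter logistic model to give IC50 and efficacy.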

[10] = Cellular viability qHTS for adrenocortical cancer (ACC) cell line NCI-H295R (AID 1963990); conditions: CellTiter-Glo ATP luminescence, 48 h; series mostly up to 46.1 µM; further: nearly all actives have a fitted effect of over 60% in size
Summary of the method: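 CellTiter-Glo ATP luminescence, read 48 h after compound addition, measured viability of NCI-H295R adrenocortical cells grown serum-free with ITS. Final concentrations spanned up to 46 uM. Data normalized to DMSO and doxorubicin, fitted for IC50 and maximal response.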

[11] = Quantitative highthroughput screen to assess conditional lethalithy of P12 Ichikawa cells grown in RPMI1640 with dialyzed fetal bovine serum (RPMI+ds) (AID 1963880); conditions: ATP luminescence, 48 h; Potency: P12-Ichikawa viability; series mostly up to 45.8 µM; further: nearly all actives have a fitted effect of over 35% in size;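 on Viability: 100% = DMSO wells and 0% = empty wells on each plate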
Summary of the method: as §1

[12] = Quantitative highthroughput screen to assess conditional lethalithy of SEM cells grown in RPMI1640 with dialyzed fetal bovine serum (RPMI+ds) (AID 1963884); conditions: SEM B-ALL cells, RPMI+dialyzed FBS, CellTiter-Glo viability, 48 h; series mostly up to 45.8 µM; further: nearly all actives have a fitted effect of over 35% in size;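 on Viability: 100% = DMSO control wells and 0% = empty wells without cells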
Summary of the method: as §1
Potency means the concentration at half of the fitted maximal effect.

Nc1[nH]nc2nnc(-c3c(-c4ccccc4)nn4ccccc34)cc12
active: Potency [1] 9.2 µM | Potency [2] 16.4 µM | Potency [3] 1480 nM | Potency [4] 2640 nM | Potency [5] 8330 nM | Potency [6] 7430 nM | Potency [7] 23500 nM | Potency [8] 23500 nM
inactive: activity (max response) [9] -4.73% | Potency [10]

Nc1[nH]c(=O)ncc1F
inactive: Potency [1] | Potency [2] | Potency [3] | Potency [4] | Potency [5] | Potency [11] | Potency [6] | Potency [7] | Potency [8] | Potency [12] | Potency [10]

CN1CCN(c2ccc(C(=O)Nc3n[nH]c4ccc(Cc5cc(F)cc(F)c5)cc34)c(NC3CCOCC3)c2)CC1
active: Potency [1] 209 nM and 164 nM | Potency [2] 326 nM and 372 nM and 411 nM | Potency [3] 26300 nM | Potency [4] 20900 nM | Potency [5] 23400 nM | Potency [11] 18600 nM | Potency [6] 23400 nM | Potency [7] 4170 nM | Potency [8] 5240 nM | Potency [12] 3710 nM | Potency [9] 3160 nM | Potency [10] 7080 nM

NC[C@H](O)c1ccc(O)c(O)c1
inactive: Potency [1] | Potency [2] | Potency [3] | Potency [4] | Potency [5] | Potency [11] | Potency [6] | Potency [7] | Potency [8] | Potency [12] | activity (max response) [9] -12.7% and 7.51% | Potency [10]

CC(=O)Oc1ccccc1C(=O)O
inactive: Potency [1] | Potency [2] | Potency [3] | Potency [4] | Potency [5] | Potency [11] | Potency [6] | Potency [7] | Potency [8] | Potency [12] | activity (max response) [9] 9.69% and -6.24% | Potency [10]

O=C1Cc2cc(CCN3CCN(c4nsc5ccccc45)CC3)c(Cl)cc2N1
inactive: Potency [3] | Potency [4] | Potency [5] | Potency [11] | Potency [6] | Potency [7] | Potency [12]
active: Potency [1] 11.9 µM and 9.2 µM | Potency [2] 3.35 µM and 4.11 µM

COCCNCCCn1c(C(=O)CF)c(-c2ccc(C)cc2)c2c(N)ncnc21
inactive: Potency [3] | Potency [4] | Potency [5] | Potency [11] | Potency [6] | activity (max response) [9] 7.79% | Potency [10]
active: Potency [1] 4.17 µM | Potency [2] 6.61 µM | Potency [7] 11800 nM | Potency [8] 166 nM | Potency [12] 743 nM

C=CCn1c(=O)c2cnc(Nc3ccc(N4CCN(C)CC4)cc3)nc2n1-c1cccc(C(C)(C)O)n1
active: Potency [1] 0.525 µM | Potency [2] 259 nM and 372 nM | Potency [3] 1050 nM | Potency [4] 418 nM | Potency [5] 1050 nM | Potency [11] 1870 nM | Potency [6] 2640 nM | Potency [7] 235 nM | Potency [8] 418 nM | Potency [12] 148 nM | Potency [9] 3550 nM | Potency [10] 1000 nM

O=S(=O)(O)CCS
active: Potency [3] 743 nM | Potency [4] 833 nM | Potency [5] 3720 nM | Potency [11] 8330 nM | Potency [6] 3720 nM
inactive: Potency [1] | Potency [2] | Potency [7] | Potency [8] | Potency [12] | activity (max response) [9] 21.9% and 0.753% | Potency [10]

CNC(=O)c1ccc(Nc2ncc(C(F)(F)F)c(NCc3nccnc3N(C)S(C)(=O)=O)n2)cc1
active: Potency [1] 130 nM and 332 nM | Potency [2] 291 nM and 525 nM | Potency [7] 1480 nM | Potency [8] 1050 nM | Potency [12] 933 nM | Potency [10] 7940 nM
inactive: Potency [3] | Potency [4] | Potency [5] | Potency [6]

COc1ccc(-c2nc(N3CCOCC3)c3sc(CN(C)c4ncc(C(=O)NO)cn4)cc3n2)cn1
active: Potency [1] 0.0148 µM | Potency [2] 0.0093 µM | Potency [3] 20.9 nM | Potency [4] 23.5 nM | Potency [5] 20.9 nM | Potency [11] 23.5 nM | Potency [6] 18.7 nM | Potency [7] 11.8 nM | Potency [8] 7.4 nM | Potency [9] 355 nM | Potency [10] 89.1 nM

CC(C)OC(=O)C(C)(C)Oc1ccc(C(=O)c2ccc(Cl)cc2)cc1
inactive: Potency [1] | Potency [2] | Potency [3] | Potency [4] | Potency [5] | Potency [11] | Potency [6]
active: Potency [8] 10500 nM

OC(Cn1cncn1)(Cn1cncn1)c1ccc(F)cc1F
inactive: Potency [1] | Potency [2] | Potency [3] | Potency [4] | Potency [5] | Potency [11] | Potency [6] | Potency [7] | Potency [8] | Potency [12] | activity (max response) [9] 1.07% and 11% | Potency [10]

COc1cc(C(C)C)c2c(c1)S(=O)(=O)N(COc1cc(=O)n3cccc(OCCN4CCCCC4)c3n1)C2=O
inactive: Potency [3] | Potency [4] | Potency [5] | Potency [6] | Potency [7] | Potency [8] | Potency [12]
active: Potency [1] 20.9 µM | Potency [2] 11.8 µM
